Laboratory results: ChEMBL document CHEMBL3988442, “University of Dundee, Small-Polar-MMV Screening Library” (2021)

Target: AMP-activated protein kinase, AMPK (Homo sapiens) (UniProt P54646+O43741+P54619+Q9UGJ0+Q9Y478+Q13131+Q9UGI9)
Experiment: AMP-dependent Kinase enzyme assay. An in vitro enzyme assay that detects ADP turnover that is directly proportional to AMPK activity. This uses naive AMPK that is activated during the assay with MK-8722
Format: functional
Design: scale not given: direction of the effect not stated beside the values
Details: 30 µM

SMILES | Percent Effect
NCCc1cc(N2CCOCC2)nc(NC2CC2)n1 | 3.97%
CC(C)c1cc(C(=O)NCCc2nc(-c3ccncc3)n[nH]2)[nH]n1 | 39.1%
CC1CN(c2ccccc2Cl)C(=O)CN1C(=O)c1c[nH]c(=O)c(Cl)c1 (centres undefined) | 5.06%
Cc1nc(CN(C)S(=O)(=O)c2ccc(F)cc2Br)no1 | 1.76%
Cc1cc(=O)n2nc(Oc3ccc(Cl)c(C)c3)sc2n1 | -6.95%
CC(C)N1CCC(CC(=O)NCc2cc(O)ncn2)CC1 | -3.46%
N#Cc1c(N)nc2c(c1C1CCOC1)CCc1cc(O)ccc1-2 (centres undefined) | 32%
N#CC1COCCN1C(=O)c1cccc2cc[nH]c12 (centres undefined) | 5.13%
CCN(C)C(=O)c1cccc(S(=O)(=O)NCCc2csc(N)n2)c1 | -0.697%
O=C(COc1ccc(Cl)cc1)NCc1nncn1C1CC1 | -8.68%
CS(=O)(=O)N1CC[C@]2(O)CCN(c3cc(C#N)ccn3)C[C@@H]2C1 | -6.37%
Cc1cc(=O)n(CCNC(=O)c2ccccc2Cl)cn1 | -4.73%
Cc1nc(NCc2cccnc2)cc(C2COCCN2)n1 (centres undefined) | 3.04%
O=C(COc1ccc(F)cc1F)N1CCOCC(O)(CN2CCCC2)C1 (centres undefined) | 8.54%
Cc1ccc2c(C(=O)N(C)C)cc(-c3cnn(CCO)c3)nc2c1C | 7.33%
Cc1cc(C)c(C(=O)N(C)CCN(C)C(=O)c2[nH]c(C)cc2C)[nH]1 | -2.87%
CC(C(=O)NCCc1ccc2c(c1)OCCO2)n1cncn1 (centres undefined) | -6.97%
Cn1ncc2c(NC3CCC3)nc(-c3ccncc3)nc21 | 87.5%
N#Cc1ccc(Cl)cc1NCC1CC1 | 5.1%
CC(C(=O)Nc1cccc(F)c1)N(C)CCN1CCOCC1 (centres undefined) | 0.543%

SMILES | Percent Effect
CC(=O)N1CCCC1(C(=O)N1CCCC1)c1cnccn1 (centres undefined) | -0.265%
Oc1cc(C2CCCN(Cc3cccs3)C2)nc(-c2ccccn2)n1 (centres undefined) | 16.9%
COc1cc(F)c(NCc2nc3ccccc3n2C)cc1OC | -46.6%
CN(Cc1n[nH]c2c1CCCCC2)C(=O)c1cc(-c2cccn2C)n[nH]1 | 12.8%
CN1C[C@]2(CC[C@@H](C(=O)N3CCOCC3)CC2)Oc2ccccc2C1=O | 11.1%
Cc1ncsc1CCN(C)Cc1ccc(Br)o1 | -1.27%
Cc1noc(C)c1CNC(=O)NCCC(=O)N1CCCc2ccccc21 | -2.4%
Cn1cc(N2CCN(c3ccc(C#N)cc3Br)CC2=O)cn1 | -4.14%
CN(CCc1ccccc1)Cc1c(C2CCOCC2)[nH]c2ncccc12 | 11.1%
Cc1c(C(=O)NCC(C)(C)S(C)(=O)=O)cccc1-c1ccccn1 | 11.1%
Cc1cccc(Nc2noc3c2CN(C(=O)c2ccn(C)n2)CC3)c1C | 3.74%
Cc1cccc(C)c1Nc1noc2c1CN(C(=O)c1ccn(C)n1)CC2 | 15.9%
CC(C)Oc1ccccc1CNC(=O)N(C)C(C)CS(C)(=O)=O (centres undefined) | 9.72%
Cc1ncc(CNC(CCO)C2CCCCC2)s1 (centres undefined) | 4.05%
C[S+]([O-])c1cccc(NC(=O)N[C@H](CCO)c2ccccc2)c1 (some centres undefined) | -2.38%
O=C(c1ccnc(CC2COc3ccccc3C2)c1)N1CCCC1 (centres undefined) | 7.97%
CC(C)OCCN1CCC(Nc2nccnc2C#N)CC1 | -5.15%
Clc1ccc(N2CCC(OCC3CCCCO3)CC2)nc1 (centres undefined) | 3.4%
CN1CCN(CCCOc2ccccc2CN2C[C@H]3CC[C@H]2C3)CC1 | -5.02%
